# Experimental data reported in PubChem BioAssay AID1159580 (chemical genetic matrix, 2015).
# Several values for one entry are separate records, joined by “and”; a condition that tells them apart may be missing. Identical values can stand only once. Hit rate of the full screen: of about 5,500 compounds, about 2,000 (36%) were called active. About 18% were inconclusive and are not listed. No stated cut-off is given here; in the data, active means normalized growth mostly below about 0.91 (no sharp cut-off); inconclusive means no clear call, values can overlap the other calls; inactive means mostly above about 0.92. The list shows a part of the results.
# Assay: chemical genetic growth profiling, strain panel (AID 1159580);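 further: tested at 20 µM; growth read once vehicle control cultures reached saturation at 30 °C; 1 = growth at the plate median or of vehicle wells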
# Conditions: S. cerevisiae deletion strains, growth OD
smiles,measurement,setting,value
O=C(/C=C/C=C/c1ccc2c(c1)OCO2)N1CCCCC1,normalized growth,"locus YAL013W, strain DEP1, stronger effect = lower value",0.962 (inactive)
same,normalized growth,"locus YAL021C, strain ccr4, stronger effect = lower value",0.965 (inactive)
same,normalized growth,"locus YAL026C, strain drs2, stronger effect = lower value",0.885 (active)
same,normalized growth,"locus YAL030W, strain snc1, stronger effect = lower value",0.959 (inactive)
same,normalized growth,"locus YBL061C, strain skt5, stronger effect = lower value",0.949 (inactive)
same,normalized growth,"locus YBR009C, strain hhf1, stronger effect = lower value",0.907 (active)
same,normalized growth,"locus YBR021W, strain FUR4, stronger effect = lower value",0.893 (inactive)
same,normalized growth,"locus YBR023C, strain chs3, stronger effect = lower value",0.92 (inactive)
same,normalized growth,"locus YBR171W, strain sec66, stronger effect = lower value",0.91 (inactive)
same,normalized growth,"locus YBR229C, strain ROT2, stronger effect = lower value",0.969 (inactive)
same,normalized growth,"locus YBR231C, strain swc5, stronger effect = lower value",0.951 (inactive)
same,normalized growth,"locus YBR279W, strain paf1, stronger effect = lower value",0.952 (inactive)
same,normalized growth,"locus YCL011C, strain gbp2, stronger effect = lower value",0.889 (active)
same,normalized growth,"locus YCL016C, strain dcc1, stronger effect = lower value",0.915 (inactive)
same,normalized growth,"locus YCL029C, strain bik1, stronger effect = lower value",0.954 (inactive)
same,normalized growth,"locus YCL061C, strain MRC1, stronger effect = lower value",0.943 (inactive)
same,normalized growth,"locus YCL069W, strain vba3, stronger effect = lower value",0.904 (active)
same,normalized growth,"locus YCR088W, strain abp1, stronger effect = lower value",0.945 (inactive)
same,normalized growth,"locus YDL005C, strain med2, stronger effect = lower value",0.975 (inactive)
same,normalized growth,"locus YDL035C, strain GPR1, stronger effect = lower value",0.922 (inactive)
same,normalized growth,"locus YDL040C, strain nat1, stronger effect = lower value",0.966 (inactive)
same,normalized growth,"locus YDL074C, strain BRE1, stronger effect = lower value",0.835 (inactive)
same,normalized growth,"locus YDL101C, strain DUN1, stronger effect = lower value",0.969 (inactive)
same,normalized growth,"locus YDL134C, strain PPH21, stronger effect = lower value",0.944 (inactive)
same,normalized growth,"locus YDL185W, strain tfp1, stronger effect = lower value",0.94 (inactive)
same,normalized growth,"locus YDL192W, strain arf1, stronger effect = lower value",0.939 (inactive)
same,normalized growth,"locus YDR001C, strain nth1, stronger effect = lower value",0.936 (inactive)
same,normalized growth,"locus YDR069C, strain doa4, stronger effect = lower value",0.998 (inactive)
same,normalized growth,"locus YDR101C, strain arx1, stronger effect = lower value",0.931 (inactive)
same,normalized growth,"locus YDR137W, strain rgp1, stronger effect = lower value",0.687 (active)
same,normalized growth,"locus YDR150W, strain NUM1, stronger effect = lower value",0.986 (inactive)
same,normalized growth,"locus YDR159W, strain sac3, stronger effect = lower value",0.955 (inactive)
same,normalized growth,"locus YDR162C, strain NBP2, stronger effect = lower value",0.93 (inactive)
same,normalized growth,"locus YDR195W, strain ref2",1.23 [resistant] (active)
same,normalized growth,"locus YDR297W, strain sur2, stronger effect = lower value",0.965 (inactive)
same,normalized growth,"locus YDR318W, strain mcm21, stronger effect = lower value",0.895 (active)
same,normalized growth,"locus YDR334W, strain swr1, stronger effect = lower value",0.968 (inactive)
same,normalized growth,"locus YDR335W, strain msn5, stronger effect = lower value",0.96 (inactive)
same,normalized growth,"locus YDR388W, stronger effect = lower value",0.931 (inactive)
same,normalized growth,"locus YDR392W, strain spt3, stronger effect = lower value",0.599 (active)
same,normalized growth,"locus YDR502C, strain sam2, stronger effect = lower value",0.888 (active)
same,normalized growth,"locus YEL003W, strain gim4, stronger effect = lower value",0.94 (inactive)
same,normalized growth,"locus YEL037C, strain rad23, stronger effect = lower value",0.946 (inactive)
same,normalized growth,"locus YEL061C, strain CIN8 (second series), stronger effect = lower value",0.969 (inactive)
same,normalized growth,"locus YEL061C, strain CIN8, stronger effect = lower value",0.971 (inactive)
same,normalized growth,"locus YER015W, strain faa2, stronger effect = lower value",0.922 (active)
same,normalized growth,"locus YER016W, strain bim1, stronger effect = lower value",0.948 (inactive)
same,normalized growth,"locus YER110C, stronger effect = lower value",0.951 (inactive)
same,normalized growth,"locus YER111C, strain swi4, stronger effect = lower value",0.986 (inactive)
same,normalized growth,"locus YER155C, strain BEM2 (second series), stronger effect = lower value",0.696 (active)
same,normalized growth,"locus YER155C, strain BEM2, stronger effect = lower value",0.963 (inactive)
same,normalized growth,"locus YER167W, strain BCK2, stronger effect = lower value",0.907 (inactive)
same,normalized growth,"locus YFR010W, strain ubp6, stronger effect = lower value",0.974 (inactive)
same,normalized growth,"locus YGL078C, strain dbp3, stronger effect = lower value",0.957 (inactive)
same,normalized growth,"locus YGL086W, strain mad1, stronger effect = lower value",0.923 (active)
same,normalized growth,"locus YGL167C, strain pmr1, stronger effect = lower value",0.945 (inactive)
same,normalized growth,"locus YGL173C, strain kem1, stronger effect = lower value",0.926 (inactive)
same,normalized growth,"locus YGL227W, strain vid30, stronger effect = lower value",0.948 (inactive)
same,normalized growth,"locus YGL240W, strain doc1, stronger effect = lower value",0.919 (inactive)
same,normalized growth,"locus YGL248W, strain PDE1, stronger effect = lower value",0.938 (inactive)
same,normalized growth,"locus YGL253W, strain hxk2, stronger effect = lower value",0.873 (active)
same,normalized growth,"locus YGR078C, strain PAC10, stronger effect = lower value",0.871 (inactive)
same,normalized growth,"locus YGR135W, strain pre9, stronger effect = lower value",0.886 (active)
same,normalized growth,"locus YGR229C, strain SMI1, stronger effect = lower value",0.732 (active)
same,normalized growth,"locus YGR252W, strain gcn5, stronger effect = lower value",0.732 (active)
same,normalized growth,"locus YHR013C, strain ard1, stronger effect = lower value",0.951 (inactive)
same,normalized growth,"locus YHR027C, strain rpn1, stronger effect = lower value",0.959 (inactive)
same,normalized growth,"locus YHR030C, strain SLT2, stronger effect = lower value",0.939 (inactive) and 0.975 (inactive)
same,normalized growth,"locus YHR079C, strain IRE1 (second series), stronger effect = lower value",0.937 (inactive)
same,normalized growth,"locus YHR079C, strain IRE1, stronger effect = lower value",0.977 (inactive)
same,normalized growth,"locus YHR094C, strain hxt1, stronger effect = lower value",0.954 (inactive)
same,normalized growth,"locus YHR129C, strain ARP1, stronger effect = lower value",0.973 (inactive)
same,normalized growth,"locus YHR142W, strain chs7, stronger effect = lower value",0.857 (active)
same,normalized growth,"locus YHR200W, strain rpn10, stronger effect = lower value",0.925 (inactive)
same,normalized growth,"locus YIL066C, strain RNR3, stronger effect = lower value",0.94 (inactive)
same,normalized growth,"locus YIL073C, strain SPO22, stronger effect = lower value",0.864 (inactive)
same,normalized growth,"locus YIL125W, strain kgd1, stronger effect = lower value",0.96 (inactive)
same,normalized growth,"locus YIR030C, strain dcg1, stronger effect = lower value",0.941 (inactive)
same,normalized growth,"locus YJL092W, strain hpr5, stronger effect = lower value",0.947 (inactive)
same,normalized growth,"locus YJL095W, strain BCK1 (second series), stronger effect = lower value",0.935 (inactive)
same,normalized growth,"locus YJL095W, strain BCK1, stronger effect = lower value",0.779 (active) and 0.987 (inactive)
same,normalized growth,"locus YJL115W, strain asf1, stronger effect = lower value",0.984 (inactive)
same,normalized growth,"locus YJL129C, strain trk1, stronger effect = lower value",0.855 (active)
same,normalized growth,"locus YJL134W, strain LCB3, stronger effect = lower value",0.978 (inactive)
same,normalized growth,"locus YJL154C, strain vps35, stronger effect = lower value",0.96 (inactive)
same,normalized growth,"locus YJL164C, strain tpk1, stronger effect = lower value",0.904 (active)
same,normalized growth,"locus YJL166W, strain qcr8, stronger effect = lower value",0.93 (inactive)
same,normalized growth,"locus YJL168C, strain set2, stronger effect = lower value",0.945 (inactive)
same,normalized growth,"locus YJL187C, strain SWE1 (second series), stronger effect = lower value",0.942 (inactive)
same,normalized growth,"locus YJL187C, strain SWE1, stronger effect = lower value",0.967 (inactive)
same,normalized growth,"locus YJR043C, strain POL32, stronger effect = lower value",0.862 (inactive)
same,normalized growth,"locus YJR066W, strain TOR1, stronger effect = lower value",0.955 (inactive)
